The list is not random: actives were taken first. Their share in the collection is about 3.6%.
GALC G270D up: A Novel Cell-Based Assay to Identify Small Molecules for B -Galactocerebrosidase | 145M-Twi-hGALC-G270D cells (Twitcher mouse brain line with human GALC G270D), HMU-beta-Gal fluorescence, 48 h | 45,000 compounds, 0.1% hits | P54803 | Potency, µM (doses to about 57.5 µM), usual class: activators | AID 1159614, 2016; note: potency is the fitted concentration of half-maximal effect; 0% is about no effect; nearly all actives have a fitted effect of over 65% in size
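Live 145M-Twi cells (Twitcher mouse brain-derived, GALC-null) stably expressing human GALC-G270D, with a wild-type GALC line, were compound-treated. Residual GALC activity was then read as fluorescence from 0.1 mM final HMU-β-gal at pH 5.2; higher signal means activation.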
GALK inh: qHTS Assay for Inhibitors of Human Galactokinase (GALK): NCGC Sytravon Library Screen. P51570. recombinant GALK, Kinase-Glo ATP luminescence, 1 h. 44,000 tested, under 10 active. Potency, µM (doses to about 57.5 µM), inactives show at the top dose activity, negative = inhibition, most hits filed as inhibitors;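 note: plate controls were full GALK reaction for no effect and reaction lacking GALK for full effect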
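Compounds were pinned into ATP buffer, then GALK-galactose mix was added (final 5 nM enzyme, 35 uM ATP, 100 uM galactose, pH 8.0). After 1 h at room temperature, Kinase-Glo Plus was added and luminescence read.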
PTAP-TSG101 blk: qHTS Validation Assay for Inhibitors of HIV-1 Budding by Blocking the Interaction of PTAP/TSG101: Sytravon Library Screen | 44,000 tested, under 10 active | Potency, µM (highest dose often 115 µM), hits mostly inhibitors | AID 1347069, 2019 | Fluorescence polarization, FITC-PTAP peptide/Tsg101, 20 min; note: potency is the fitted concentration of half-maximal effect; 0% is about no effect
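Fluorescence polarization: Tsg101 binding domain (10 uM final) in 10 mM HEPES pH 7.5, 0.15 M NaCl, 0.01% Tween 20, 3 mM EDTA, 0.1 mM TCEP; compounds pinned; FITC-PTAP peptide 50 nM final; 20 min, r.t.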
NTMT1 inh: Primary qHTS for Inhibitors of N-terminal methyltransferase 1 (NTMT1): MTaseGlo Assay; N-terminal Xaa-Pro-Lys N-methyltransferase 1 (Homo sapiens), Q9BV86; NTMT1 MTase-Glo SAH luminescence, purified enzyme; Potency, µM (series often up to 114 µM), for inactives: at the top dose activity change, negative = inhibition, most hits filed as inhibitors; 59,000 compounds, 2.5% hits; AID 1645870, 2021;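 note: potency is the fitted concentration of half-maximal effect; plate controls were DMSO vehicle for no effect and no enzyme for full effect; nearly all actives have a fitted effect of over 65% in size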
Target sequence (Q9BV86 whole entry, looked up): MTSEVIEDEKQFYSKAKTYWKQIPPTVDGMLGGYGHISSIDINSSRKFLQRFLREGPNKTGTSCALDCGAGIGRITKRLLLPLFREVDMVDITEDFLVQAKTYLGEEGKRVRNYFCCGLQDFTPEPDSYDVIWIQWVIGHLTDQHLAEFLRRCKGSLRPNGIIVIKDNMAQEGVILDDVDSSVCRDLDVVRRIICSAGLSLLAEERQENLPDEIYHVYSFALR
GPR32 ag: qHTS for Agonists of Human Resolvin D1 Receptor DRV1. activation, % at 76.9 µM. Probable G-protein coupled receptor 32 (Homo sapiens), O75388. CHO-K1 GPR32 beta-arrestin PathHunter luminescence, 90 min; zero percent set by DMSO-only wells. 48,000 compounds, 2.5% hits;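 active = activation of at least 60% and not above a set upper limit, about 1 call in 100 departs from these limits; inconclusive = activation of 40% to 60%, or above that upper limit; inactive = activation under 40%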; note: 0% is about no effect
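Agonism was scored by beta-Gal fragment complementation (chemiluminescent read, 1 h detection at ambient temperature) reporting beta-arrestin binding to GPR32 in engineered CHO-K1 cells. Compound treatment lasted 90 min at 37 C, normalized to a DMSO basal control.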
B2AR arrestin ag: qHTS assay of beta-arrestin-biased ligands of beta2-adrenergic receptor: NCGC Sytravon Library Screen; Beta-2 adrenergic receptor (Homo sapiens), P07550; HTLA Tango cells, beta-arrestin recruitment, luciferase luminescence, 18 h; Potency, µM (series often up to 46.1 µM), actives largely listed as activators; 44,000 tested, under 10 active; AID 1347077, 2019;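 note: potency is the fitted concentration of half-maximal effect; 0% = DMSO and full agonism = EC100 isoproterenol or metaproterenol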
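First, Tango cells carrying beta2-AR and beta-arrestin fusions received compound up to 46 microM. After 18 hr at 37 degrees C, luciferase substrate was added for 15 minutes, then luminescence gave %Activity for curve fitting.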
An asterisk follows results filed as active; i = inactive; ? = inconclusive; / = no result given; ! = a repeat was not active; [ ] = another dose, or the depositor's remark. Unless noted, calls come from the whole dose curve; as a rule, active = well fitted curve in the direction sought with a large enough effect; inconclusive = small, poorly fitted or top-dose-only effect, or another doubt; inactive = no such curve, though single readings can be large; an effect the other way counts as inactive or inconclusive.

SMILES	GALC G270D up	GALK inh	PTAP-TSG101 blk	NTMT1 inh	GPR32 ag	B2AR arrestin ag
O=C(NO)c1cnc(NC2(c3cccc(F)c3)CCCCC2)nc1	/	/	/	16%	/	/
O=C(NC1CCCc2c1cnn2-c1ccc(F)cc1F)c1cccc(=O)[nH]1 (stereo not drawn)	/	/	/	13%	/	/
COc1ccc(CN2CCN(C(c3ccc(F)cc3)c3ccc(F)cc3)CC2)c(OC)c1OC	i	/	/	-2%[57.5 µM]	78*	/
CCc1c(C)nc2nncn2c1NCc1ccc(Cl)cc1	i	1%	i	2%	66*	i
CC(=O)Nc1ccc(NC(=O)C(NS(=O)(=O)c2ccc(Br)s2)c2ccccc2)cc1 (stereo not drawn)	i	-1%	i	-9%	-8	i
O=c1c(O)c(-c2cc(O)c(O)c(O)c2)oc2cc(O)cc(O)c12	/	/	/	28µM*!	3	/
CCn1c(=O)cc(SCC(=O)NCCc2cccc(C)c2)c2ccccc21	i	-2%	i	-7%	97*	i
CC(C)c1cc(C(=O)N2CC[C@@H](NC(=O)C3CC3)C2)n[nH]1	/	/	/	-7%[57.5 µM]	/	/
O=C(COc1ccccc1)NCCc1csc(-c2ccc(Cl)cc2)n1	i	-5%	i	-3%	95*	i
O=C(Nc1nnc(S(=O)(=O)N2CCCC2)s1)c1ccc(F)cc1	i	-11%	i	9%	64*	i
CCC[C@@H]1O[C@@H]2C[C@H]3[C@@H]4CCC5=CC(=O)C=C[C@]5(C)[C@H]4[C@@H](O)C[C@]3(C)[C@]2(C(=O)CO)O1	/	/	/	-14%[57.5 µM]	/	/
Cc1cc(NC(=O)c2ccc(NC(=O)Cc3ccc(Cl)c(Cl)c3)cc2)no1	/	/	/	9%	/	/
COc1ccc(NC(=O)C2CCN(S(=O)(=O)c3ccc4c(c3)CCCC(=O)N4)CC2)c(OC)c1	i	1%	i	6%	-6	i
COc1ccc(CNS(=O)(=O)c2cc3c(cc2Cl)N(C(C)=O)CCO3)cc1	i	0%	35µM*	-5%	4	i
O=C(Nc1nnc(S(=O)(=O)N2CCCCC2)s1)c1ccc(F)cc1	i	-1%	i	21%	13	i
COc1cc2nc(=NC(=O)c3cccnc3)n3c(c2cc1OC)NCC3	/	/	/	-1%[57.5 µM]	/	/
Cc1coc2cc3oc(=O)c(CCC(=O)N4CCCCC4)c(C)c3cc12	/	-1%	i	/	107*	i
CC(=O)Nc1ccc(S(=O)(=O)NCC2CCC(C(=O)NCc3ccccc3)CC2)cc1 (stereo not drawn)	i	-1%	i	11%	99*	i
CCOc1ccc(CNC(=O)Cn2ccc3cc(S(=O)(=O)N4CCCCC4)ccc32)cc1	i	-1%	i	-2%	77*	i
CCCCc1ccc(NC(=O)COc2cccc3c(=O)n(C)ccc23)cc1	i	-11%	i	1%	60*	i
Cc1cc(OCCCSc2nc(-c3ccc(C(C)(C)C)cc3)nc3cc(=O)[nH]n23)ccc1Cl	i	-1%	i	50µM*!	-35	i

Assay outcomes (PubChem BioAssay)
